# Shown is part of a subset that was picked to be rich in hits.
# TTR transcr act: TTR transcription activation, primary screen; actives 1.3% (n = 92,000); SH-SY5Y TTR promoter Gaussia luciferase, luminescence; 100% = recombinant luciferase protein wells; activation, % at 16.7 µM;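 active = activation above the mean of all tested compounds plus 3 SD, cut at about 9.5% in these data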;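 note: cells exposed to compounds for one day before reading; 0% = median of all test compound wells on the plate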
# HuH7 TTR inh: decreases TTR transcription in HuH7 cells in activator counter-screen | shares compounds with TTR transcr act | HuH7 TTR promoter-Gaussia luciferase reporter, luminescence | inhibition, % at 16.7 µM | actives 4% (n = 1,100) | AID 1117279;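 active = average inhibition above the solvent-only control wells' mean plus 3 SD, cut at about 15% in these data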;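 note: 0% = cells with DMSO only and 100% = cells with inhibitor control FD; inhibitors lower well luminescence so higher value means more inhibition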
# TTR act confirm: confirmation of human transthyretin transcription activators. activation, % at 16.7 µM. SHSY5Y TTR promoter Gaussia luciferase, luminescence; 100% = purified Lucia enzyme wells, no cells. 1,100 tested, under 10 active. shares compounds with TTR transcr act;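 active = mean activation above a set limit taken from the earlier primary screen, cut at about 11% in these data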;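 note: 0% = DMSO-treated cells and 100% = recombinant Lucia luciferase without cells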
# * hit, by the source's call.
SMILES,TTR transcr act,others
CC(=O)C1CCC2C3CCC4CC(O)CCC4(C)C3C(O)CC12C (centres undefined),-1,
CC(=O)C1CCC2C3CC(O)C4CC(O)CCC4(C)C3CCC12C (centres undefined),-2,
COC(=O)C1=C(c2ccc(OC(F)(F)F)cc2)C[C@@H]2CC[C@H]1N2C(=O)NCCO,2,
CC(=O)C1CCC2C3CCC4CC(O)CCC4(C)C3C(=O)CC12C (centres undefined),12*,HuH7 TTR inh=-7;TTR act confirm=-1
COP(=O)(C(=O)Nc1ccccc1)C(CC(C)C)NC(=O)OCc1ccccc1 (centres undefined),2,
CN1CCN(c2nc([N+](=O)[O-])nn2C)CC1,1,
CC1c2ccccc2-n2nncc2CN1CC1CCCCC1 (centres undefined),1,
Brc1ccc2c(c1)CN(CC1CCCCC1)Cc1cnnn1-2,27*,HuH7 TTR inh=-8;TTR act confirm=0
CCOP(=S)(OCC)SCSP(=S)(OCC)OCC,0,
O=C(NC(Cc1ccccc1)P(=O)(O)Oc1ccccc1)OCc1ccccc1 (centres undefined),-1,
CCc1ccccc1N1C(=O)CC(=O)NC1=O,9.8*,HuH7 TTR inh=-8;TTR act confirm=0
c1cc2c(cc1-c1ccc3c(c1)OCO3)CNCc1cnnn1-2,-1,
COc1ccc(C(=O)C2CCCN(CC3CCCCC3)C2)cc1OC (centres undefined),2,
CCC1(CC)C(=O)NC(=O)N(c2ccccc2)C1=O,0,
O=c1cccc2n1CC1CC2CN(c2nc(N3CCCCC3)nc(N3CCCCC3)n2)C1 (centres undefined),0,
O=C(Cc1ccc(Br)cc1)N1CCN(Cc2ccccc2)CC1,11*,
Cc1ccccc1-n1c(O)c(/C=N/c2nccs2)c(=O)[nH]c1=O,0,
Brc1ccccc1CNCCc1ccc2c(c1)OCO2,-1,
CC1C2Cc3ccc(O)cc3C1(C)CCN2CC1CC1 (centres undefined),1,
COC(=O)C1=C(C(=O)OC)C2OC1c1cc3ccccc3cc12,-7,
Fc1ccccc1CNCCc1ccc2c(c1)OCO2,1,
COc1cccc(C(=O)C2CCCN(Cc3cccc(C)n3)C2)c1 (centres undefined),3,
COC(=O)C1=C(c2ccc(F)cc2OCc2ccccc2)C[C@@H]2CC[C@H]1N2C(=O)NCc1ccco1,15*,HuH7 TTR inh=-5;TTR act confirm=1
COC(=O)C1=C(c2cccc(C#N)c2)C[C@@H]2CC[C@H]1N2C(=O)NCC1CC1,4,
O=C1NCN(c2ccccc2)C12CCN(C(c1cc3ccccc3o1)c1nnnn1-c1ccc3c(c1)OCCO3)CC2 (centres undefined),-1,
SMILES,TTR transcr act,others
COC(=O)C1=C(c2ccc(OC(F)(F)F)cc2)C[C@@H]2CC[C@H]1N2C(=O)NC1CC1,10*,HuH7 TTR inh=-9;TTR act confirm=0
CC1=C2CCC3C(CCC4=CC(=O)CCC43C)C2CC1 (centres undefined),0,
O=c1[nH]cnc2nc(-c3ccc(N(CCCl)CCCl)cc3)[nH]c12,0,
COC(=O)C1=Nc2ccccc2/C1=C\c1c(O)n(C)c(=O)n(C)c1=O,0,
O=C(CNC(=O)OCc1ccccc1)NC(Cc1ccccc1)P(=O)(Oc1ccccc1)Oc1ccccc1 (centres undefined),-2,
CCC1([N+](=O)[O-])COP(N)(=O)OC1 (centres undefined),0,
Cc1cccn2c(NCC3CCCO3)c(C(C)C)nc12 (centres undefined),27*,HuH7 TTR inh=9;TTR act confirm=-1
O=CC(Cl)P(=O)(N1CCOCC1)N1CCOCC1 (centres undefined),1,
COC(=O)C1=C(c2ccc(F)cc2OCc2ccccc2)C[C@@H]2CC[C@H]1N2C(=O)NCc1ccccc1,-3,
OC1(c2ccc(F)cc2)CC2CCC(C1)N2Cc1nnnn1C1CCCCC1 (centres undefined),23*,HuH7 TTR inh=-10;TTR act confirm=1
CCOC(=O)c1cc2c(cn1)[C@H](CCO)NC2,1,
O=C1NCN(c2ccccc2)C12CCN(C(c1ccccc1OC(F)(F)F)c1nnnn1-c1ccc3c(c1)OCCO3)CC2 (centres undefined),0,
O=C(C(=O)N1CCC2(CC1)OCCO2)c1c[nH]c2ccccc12,11*,HuH7 TTR inh=-7;TTR act confirm=0
O=S(=O)(c1ccc(Cl)cc1)N1Cc2cc(Br)ccc2-n2nncc2C1,0,
OCCN1C2CCC1CC(O)(c1ccc(F)cc1)C2 (centres undefined),2,
NN=C1C(Cl)=C(Cl)C(Cl)=C1Cl,1,
CC(=O)OC1C=CC2[C@H]3Cc4ccc(O)c5c4[C@@]2(CCN3C)C1O5 (some centres undefined),17*,HuH7 TTR inh=-9;TTR act confirm=0
O=C1NC(=O)C(C2CCCCCC2)C(=O)N1,0,
O=P(Oc1ccccc1)(N1CCOCC1)N1CCOCC1,-1,
O=C(c1ccccc1)N1CCC2(CC1)OCCO2,0,
Cn1c(O)c(/C=C2\N=c3ccccc3=C2CCNC(=S)NC2CC2)c(=O)n(C)c1=O,13*,HuH7 TTR inh=17*;TTR act confirm=0
COC(=O)C1=C(c2cc3ccccc3o2)C[C@@H]2CC[C@H]1N2C(=O)NCc1cccc2ccccc12,2,
CCN1CCN(c2nc([N+](=O)[O-])nn2C)CC1,14*,HuH7 TTR inh=-4;TTR act confirm=0
CC(C)C(NC(=O)OCc1ccccc1)P(=O)(Oc1ccccc1)Oc1ccccc1 (centres undefined),0,
COc1cccc(C(=O)C2CCCN(Cc3ccc(F)cc3)C2)c1 (centres undefined),2,
SMILES,TTR transcr act,others
C/C(=N\NC(N)=O)c1c(O)n(C)c(=O)n(C)c1=O,5,
CN1CC[C@]23c4c5ccc(OC6OC(C(=O)O)[C@@H](O)C(O)[C@H]6O)c4OC2C(O)C=CC3[C@H]1C5 (some centres undefined),-1,
O=C1CN(O)C(c2ccccc2)=c2cc(Br)ccc2=N1,3,
CCOC(=O)c1cccc(C2=C(CNC(=O)c3ccc([N+](=O)[O-])cc3)[C@H]3CC[C@@H](C2)N3Cc2ccccc2)c1,-1,
O=C1CC(=O)N(c2ccc(Cl)cc2)C(=O)N1,0,
COC(=O)C1=C(c2cc3ccccc3s2)C[C@@H]2CC[C@H]1N2C(=O)NC1CC1,9,
O=c1[nH]c2ccccc2n1C1CCN(C(CCc2ccccc2)c2nnnn2-c2ccc3c(c2)OCCO3)CC1 (centres undefined),-5,
N#CC1c2ccccc2-n2nncc2CN1C(=O)CCc1ccccc1 (centres undefined),-2,
COc1ccc2c3c([nH]c2c1)[C@H](C=C(C)C)N1C(=O)[C@@H]2CCCN2C(=O)[C@@H]1C3,0,
COC(=O)C1=C(c2ccc(OC)c(OC)c2)C[C@@H]2CC[C@H]1N2C(=O)NCc1ccco1,1,
CN(C)CC1CSCCC1(O)c1ccccc1Cl (centres undefined),2,
C[C@]12CCC(=O)C[C@@H]1CC[C@@H]1[C@@H]2CC[C@]2(C)[C@@H](O)CC[C@@H]12,-2,
COCC(=O)N1Cc2ccccc2-n2nncc2C1,2,
Cc1cccc(N=Cc2c(O)n(-c3ccccc3C)c(=O)[nH]c2=O)c1,13*,HuH7 TTR inh=2;TTR act confirm=-2
CC(C(=O)c1c[nH]c2ccccc12)N1CCOCC1 (centres undefined),2,

# Compound activity as filed in PubChem BioAssay.
